Assay results taken from PubChem BioAssay AID2113 (National Center for Advancing Translational Sciences (NCATS), 2009).
Records with an inconclusive call do not appear. Where a call stands in place of a potency, no number is given. Activity calls are given as the source filed them. Calls come from the whole dose curve; as a rule, active = well fitted curve in either direction with a large enough effect; inconclusive = small, poorly fitted or top-dose-only effect; inactive = no such curve, though single readings can be large or run the other way.

target: Lysosomal alpha-glucosidase (Homo sapiens) (UniProt P10253); assay: Confirmation of Inhibitors and Activators of Human alpha-Glucosidase From Spleen Homogenate; details: alpha-glucosidase enzyme activity; series mostly up to 60.5 µM;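 for potency: fluorescence of 4-methylumbelliferone released from a fluorogenic glucopyranoside substrate at pH 5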
Outline: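 Compounds titrated against spleen-homogenate alpha-glucosidase, pH 5.0, 1 mM 4-MU-glucoside substrate, 37 C for 40 min. Fluorescence after pH 10 stop, normalised to no-enzyme and enzyme controls; Hill-equation AC50.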
Potency is the fitted concentration of half-maximal effect.

| SMILES | Potency |
| --- | --- |
| O=C(O)c1c(-c2ccccc2)c2oc3ccccc3c2[nH]c1=O | inactive |
| CCNc1sc(C(=O)c2cccs2)c(N)c1-c1nc2ccccc2s1 | inactive |
| COc1ccc(C#Cc2cnc(Cl)c3cncnc23)cc1OC | inactive |
| O=C(COC(=O)c1ccccc1Br)NCCc1ccc(F)cc1 | inactive |
| NC(=O)NN=C1c2cc(S(=O)(=O)N3CCOCC3)ccc2-c2ccc(S(=O)(=O)N3CCOCC3)cc21 | inactive |
| CC1(C)CC(=O)c2cc(C(=O)NC3CCSC3=O)c(=O)n(-c3ccccc3)c2C1 (stereo unspecified) | inactive |
| CCc1sc(-c2cc3cccc(OC)c3oc2=O)nc1-c1ccccc1 | inactive |
| COc1cc(CN2CCC(CO)(Cc3cccc(C(F)(F)F)c3)CC2)ccc1F | inactive |
| O=C(CC(c1ccccc1)c1cc(Br)ccc1O)NCCN1CCOCC1 (stereo unspecified) | inactive |
| CC(=O)c1ccc(N2CCN(S(=O)(=O)c3ccc4c(c3)oc(=O)n4C)CC2)cc1 | inactive |
| Cc1ccc2c(c1)c1ncnc(N3CCC4(CC3)OCCO4)c1n2C | inactive |
| O=S(=O)(c1ccccc1)N1CCNCC1 | inactive |
| O=C(c1ccccc1)N1CCN(C(=O)c2ccccc2)CC1 | inactive |
| Clc1cc2c(cc1/C=C/c1ccc3ccccc3n1)OCO2 | inactive |
| COc1cc(-c2cc(N3C(=O)Nc4ccccc4N3O)n[nH]2)cc(OC)c1OC | inactive |
| O=c1oc2ccccc2cc1-c1nc2c(s1)CCc1ccccc1-2 | inactive |
| CC(=O)Oc1ccc2cc(-c3nc(-c4ccccc4)c(C)s3)c(=O)oc2c1 | inactive |
| Cc1cccc2cc3c(NC(=O)c4ccccn4)nn(C)c3nc12 | inactive |

| SMILES | Potency |
| --- | --- |
| O=c1oc2ccc(Cl)cc2cc1-c1nc2c(s1)CCc1ccccc1-2 | inactive |
| c1ccc(-n2c(-c3cccs3)nc3nc4ccccc4nc32)cc1 | inactive |
| CCCN1CNc2c(c(=O)[nH]c(=S)n2CCc2c(OC)cccc2OC)C1 | inactive |
| O=c1[nH]cc(CCc2ccccc2)c2ncncc12 | inactive |
| Cc1ccc(-n2c3c(c(=O)[nH]c2=S)C(C(F)(F)F)(C(F)(F)F)NC(=O)N3)cc1 | inactive |
| COc1ccccc1N1CCN(C(c2cccs2)C(C)NC(=O)c2cccs2)CC1 (stereo unspecified) | inactive |
| CCCN1CNc2c(c(=O)[nH]c(=S)n2CCc2cccc(Cl)c2Cl)C1 | 25.1 µM (active) |
| CCCN1CNc2c(c(=O)[nH]c(=S)n2CCc2c(C)cccc2C)C1 | inactive |
| CCCN1CNc2c(c(=O)[nH]c(=S)n2CCC)C1 | inactive |
| CCOC(=O)CCc1cccc2c1CCC2=O | inactive |
| O=C(c1cc2c(ccc3ccccc32)oc1=O)N1CCN(CCO)CC1 | inactive |
| COc1cccc2ccc(/C=C/c3ccc4c(c3)OCO4)nc12 | inactive |
| Cc1nc(SCC(=O)N2CCN(c3ccccc3)CC2)c2oc3ccccc3c2n1 | inactive |
| COc1ccc(/C=C/c2nnc(NC(=O)CSc3ccccc3)s2)cc1 | inactive |
| CCCN1CNc2c(c(=O)[nH]c(=S)n2CCc2ccccn2)C1 | inactive |
| CCOC(=O)N1CCN(c2cc(N(C)CCO)c([N+](=O)[O-])c3nonc23)CC1 | inactive |
| COc1cccc2cc(-c3nc4c(s3)CCc3ccccc3-4)c(=O)oc12 | inactive |
| CCN(CC)S(=O)(=O)c1ccc2c(c1)-c1cc(S(=O)(=O)N(CC)CC)ccc1C2=NNC(N)=S | inactive |
